Test results: the supplement of paper PMC8728848
The full list was thinned out, with the strongest signals kept by preference.

Experiments:
Assay in all cases: glycan array binding signal (z-score within array); higher = stronger binding
Details in all cases: glycan notation: IUPAC condensed, linker removed
[1] = target: GlcNAc(b1-2)Man(a1-3)[GlcNAc(b1-4)][GlcNAc(b1-2)Man(a1-6)]Man(b1-4)GlcNAc(b1-4)[Fuc(a1-6)]GlcNAc
How it was run: (§1)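 Glycan array data were curated from 3228 arrays in the Consortium for Functional Glycomics database and kept only where the protein sequence was available. Glycan names were converted to IUPAC-condensed notation, and columns mapping to the same glycan were averaged. The binding signal is a within-array Z-score, averaged across arrays of the same protein sequence at different concentrations or buffers and across linkers. Negative Z-scores can be read as non-binding.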

[2] = target: GlcNAc(b1-3)Gal(b1-4)GlcNAc(b1-2)[GlcNAc(b1-3)Gal(b1-4)GlcNAc(b1-6)]Man(a1-6)[GlcNAc(b1-3)Gal(b1-4)GlcNAc(b1-2)Man(a1-3)]Man(b1-4)GlcNAc(b1-4)GlcNAc
How it was run: as §1

[3] = target: GlcNAc(b1-3)Gal(b1-4)GlcNAc(b1-3)Gal(b1-4)GlcNAc
How it was run: as §1

[4] = target: GlcNAc(b1-3)Gal(b1-4)GlcNAc(b1-3)Gal(b1-4)GlcNAc(b1-3)Gal(b1-4)GlcNAc(b1-3)Gal(b1-4)GlcNAc(b1-2)Man(a1-3)[GlcNAc(b1-3)Gal(b1-4)GlcNAc(b1-3)Gal(b1-4)GlcNAc(b1-3)Gal(b1-4)GlcNAc(b1-3)Gal(b1-4)GlcNAc(b1-2)Man(a1-6)]Man(b1-4)GlcNAc(b1-4)[Fuc(a1-6)]GlcNAc
How it was run: as §1

[5] = target: GlcNAc(b1-3)Gal(b1-4)GlcNAc(b1-3)[GlcNAc(b1-3)Gal(b1-4)GlcNAc(b1-3)]GalNAc
How it was run: as §1

[6] = target: GlcNAc(b1-3)Gal(b1-4)GlcNAc(b1-6)[Gal(b1-3)]GalNAc
How it was run: as §1

GlcNAc(b1-3)Man = target: GlcNAc(b1-3)Man
How it was run: as §1

[7] = target: Man(a1-2)Man(a1-3)[Man(a1-2)Man(a1-6)]Man
How it was run: as §1

[8] = target: Man(a1-2)Man(a1-3)[Man(a1-2)Man(a1-6)]Man(a1-6)[Man(a1-2)Man(a1-2)Man(a1-3)]Man(b1-4)GlcNAc(b1-4)GlcNAc
How it was run: as §1

[9] = target: Man(a1-2)Man(a1-6)[Man(a1-3)]Man(a1-6)[Man(a1-2)Man(a1-2)Man(a1-3)]Man
How it was run: as §1

[10] = target: Man(a1-3)[Man(a1-6)]Man(b1-4)GlcNAc(b1-4)GlcNAc
How it was run: as §1

[11] = target: Man(a1-3)[Man(a1-6)]Man(b1-4)GlcNAc(b1-4)[Fuc(a1-6)]GlcNAc
How it was run: as §1

Neu5Ac(a2-3)Gal = target: Neu5Ac(a2-3)Gal
How it was run: as §1

[12] = target: Neu5Ac(a2-3)Gal(b1-3)GalNAc
How it was run: as §1

[13] = target: Neu5Ac(a2-3)Gal(b1-3)GlcNAc(b1-3)Gal(b1-3)GlcNAc
How it was run: as §1

[14] = target: Neu5Ac(a2-3)Gal(b1-4)GlcNAc(b1-2)Man
How it was run: as §1

[15] = target: Neu5Ac(a2-3)Gal(b1-4)GlcNAc(b1-3)Gal(b1-4)GlcNAc(b1-6)[Gal(b1-3)]GalNAc
How it was run: as §1

[16] = target: Neu5Ac(a2-3)Gal(b1-4)GlcNAc(b1-6)[Neu5Ac(a2-3)Gal(b1-3)]GalNAc
How it was run: as §1

[17] = target: Neu5Ac(a2-3)Gal(b1-4)[Fuc(a1-3)]GlcNAc(b1-3)GalNAc
How it was run: as §1

[18] = target: Neu5Ac(a2-3)Gal6S(b1-4)GlcNAc
How it was run: as §1

[19] = target: Neu5Ac(a2-3)[GalNAc(b1-4)]Gal(b1-4)GlcNAc
How it was run: as §1

[20] = target: Neu5Ac(a2-6)Gal(b1-4)GlcNAc(b1-2)Man(a1-3)Man(b1-4)GlcNAc(b1-4)GlcNAc
How it was run: as §1

[21] = target: Neu5Ac(a2-6)Gal(b1-4)GlcNAc(b1-2)Man(a1-3)[GlcNAc(b1-2)Man(a1-6)]Man(b1-4)GlcNAc(b1-4)GlcNAc
How it was run: as §1

[22] = target: Neu5Ac(a2-6)Gal(b1-4)GlcNAc(b1-2)Man(a1-6)Man(b1-4)GlcNAc(b1-4)GlcNAc
How it was run: as §1

[23] = target: Neu5Ac(a2-6)Gal(b1-4)GlcNAc(b1-2)Man(a1-6)[Man(a1-3)]Man(b1-4)GlcNAc(b1-4)GlcNAc
How it was run: as §1

[24] = target: Neu5Ac(a2-6)Gal(b1-4)GlcNAc(b1-6)[Gal(b1-3)]GalNAc
How it was run: as §1

[25] = target: Neu5Ac(a2-6)GlcNAc(b1-4)GlcNAc(b1-4)GlcNAc
How it was run: as §1

Neu5Ac(b2-6)GalNAc = target: Neu5Ac(b2-6)GalNAc
How it was run: as §1

[26] = target: Neu5Gc(a2-8)Neu5Gc(a2-3)Gal(b1-4)GlcNAc(b1-3)Gal(b1-4)GlcNAc
How it was run: as §1

B1: AidA (Burkholderia cenocepacia) (protein)
chain: MSRVTDVLVSFDTETILKKYPNPSKNPAAPTLIDWRYVYMVTNQDNVISGQAGGELDLKAQVGDLIRWRETSLSLGFENQVVFYKFIGNVGNDLISTPTPRVAEASIPVPNTSKPEVPTCQKVANYYWSSECLKVGRVTYHFQFQIIDRNCQSQGCFSWDPFISIHN
In the case of B1, the “glycan array binding signal (z-score)” value [1] is reported as -0.375, the “glycan array binding signal (z-score)” value [2] is reported as 2.61 and the “glycan array binding signal (z-score)” value [3] is reported as 0.86. The “glycan array binding signal (z-score)” value [4] was -0.735, the “glycan array binding signal (z-score)” value [5] was -0.928 and the “glycan array binding signal (z-score)” value [6] was -0.57. For the same binder, the “glycan array binding signal (z-score)” value (GlcNAc(b1-3)Man) was -0.022, the “glycan array binding signal (z-score)” value [7] was -0.113 and the “glycan array binding signal (z-score)” value [8] was 0.274. The “glycan array binding signal (z-score)” value [9] was -0.364, the “glycan array binding signal (z-score)” value [10] was -0.131 and the “glycan array binding signal (z-score)” value [11] was 1.97. For the same binder, the “glycan array binding signal (z-score)” value (Neu5Ac(a2-3)Gal) was -0.347, the “glycan array binding signal (z-score)” value [12] was -0.739 and the “glycan array binding signal (z-score)” value [13] was -0.146. The “glycan array binding signal (z-score)” value [14] was 1.58, the “glycan array binding signal (z-score)” value [15] was -0.559 and the “glycan array binding signal (z-score)” value [16] was -0.108. The “glycan array binding signal (z-score)” value [17] was 1.86, the “glycan array binding signal (z-score)” value [18] was -0.261 and the “glycan array binding signal (z-score)” value [19] was -0.388. The “glycan array binding signal (z-score)” value [20] was -0.123, the “glycan array binding signal (z-score)” value [21] was -0.443 and the “glycan array binding signal (z-score)” value [22] was -0.428. The “glycan array binding signal (z-score)” value [23] was 0.17, the “glycan array binding signal (z-score)” value [24] was -0.153 and the “glycan array binding signal (z-score)” value [25] was -0.74. For the same binder, the “glycan array binding signal (z-score)” value (Neu5Ac(b2-6)GalNAc) was 0.412 and the “glycan array binding signal (z-score)” value [26] was -0.459.
